Reference: PubChem BioAssay (Tox21)
Where “and” joins values, the source holds several entries; their conditions need not be identical. Identical values can stand only once. Results filed as inconclusive are left out. Where a structure was tested more than once in an assay, its records may differ in their call. Calls of active or inactive are those of the source. Unless noted, calls come from the whole dose curve.

Legend:
[1] = Nuclear factor erythroid 2-related factor 2/antioxidant responsive element (Nrf2/ARE) small molecule agonists: qHTS cell viability counter screen in human keratinocytes (AID 1919968; active = well fitted curve in the direction sought with a large enough effect in the repeat runs; an effect the other way counts as inactive or inconclusive; note: nearly all actives have a fitted effect of over 55% in size; note: potency is the fitted concentration of half-maximal effect)
Method in brief: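 Cells of the KeratinoSens line were plated at 1,500 per well and left for 5 h before compound transfer from DMSO stocks. After a 23 h incubation (37 C, 5% CO2), CellTiter-Fluor was added. Signal was taken as fluorescence intensity 1 h later.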

[2] = Nuclear factor erythroid 2-related factor 2/antioxidant responsive element (Nrf2/ARE) small molecule agonists: luciferase reporter gene qHTS assay in human keratinocytes (AID 1919969); note: nearly all actives have a fitted effect of over 35% in size; note: potency is the fitted concentration of half-maximal effect
[3] = target: Gonadotropin-releasing hormone receptor (Homo sapiens) (UniProt P30968); assay: Human gonadotropin-releasing hormone receptor (GnRHR) small molecule agonists, calcium flux assay in GnRHR-HEK293 cells (AID 1920063); note: nearly all actives have a fitted effect of over 35% in size
Sequence of Gonadotropin-releasing hormone receptor (Homo sapiens) (P30968 whole entry, looked up): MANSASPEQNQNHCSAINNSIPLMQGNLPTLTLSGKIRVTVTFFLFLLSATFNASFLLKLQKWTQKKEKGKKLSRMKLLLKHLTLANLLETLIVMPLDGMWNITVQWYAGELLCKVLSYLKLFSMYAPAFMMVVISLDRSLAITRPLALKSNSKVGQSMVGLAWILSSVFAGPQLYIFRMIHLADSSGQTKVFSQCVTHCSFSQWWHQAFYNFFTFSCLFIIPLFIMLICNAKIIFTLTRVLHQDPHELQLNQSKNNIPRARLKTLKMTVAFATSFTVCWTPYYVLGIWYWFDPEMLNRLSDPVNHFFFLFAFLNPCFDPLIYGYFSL
Method in brief: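 Compounds dissolved in DMSO are pin-transferred onto dye-loaded GnRHR-HEK293 cells, which were seeded 18 h before at 37 C/5% CO2. Calcium signal is read as fluorescence intensity at 1 s intervals for 3 min.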

[4] = target: KiSS-1 receptor (Homo sapiens) (UniProt Q969F8); assay: Human kisspeptin (KISS1R) small molecule agonists, calcium flux assay in KISS1R-HEK293 cells (AID 1920064; active = well fitted curve in the direction sought with a large enough effect in the repeat runs; an effect the other way counts as inactive or inconclusive)
Sequence of KiSS-1 receptor (Homo sapiens) (Q969F8 whole entry, looked up): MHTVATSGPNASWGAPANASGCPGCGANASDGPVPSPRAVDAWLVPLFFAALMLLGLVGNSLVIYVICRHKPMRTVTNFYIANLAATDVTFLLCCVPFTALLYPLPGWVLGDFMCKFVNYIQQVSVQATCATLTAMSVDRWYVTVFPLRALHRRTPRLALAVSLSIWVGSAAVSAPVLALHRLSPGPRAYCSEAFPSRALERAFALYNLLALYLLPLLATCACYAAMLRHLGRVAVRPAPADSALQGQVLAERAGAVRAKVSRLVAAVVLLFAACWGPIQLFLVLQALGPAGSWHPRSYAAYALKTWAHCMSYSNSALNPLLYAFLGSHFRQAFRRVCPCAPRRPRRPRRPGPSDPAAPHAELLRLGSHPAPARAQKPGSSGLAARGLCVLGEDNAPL
Method in brief: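 Cell line: HEK293, stable human KISS1R. Dye loading 1 h at 37 C after 18 h culture. Read: kinetic fluorescence, 480/540 nm, 3 min at 1 s intervals.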

[5] = G protein-coupled receptor (GPCR) small molecule agonists, calcium flux assay: HEK293 wild type cell line counter screen (AID 1920065)
Method in brief: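 Tox21 10K compounds, 15 concentrations each in triplicate, pin-transferred in DMSO onto dye-loaded cells; kinetic read at 480/540 nm for 3 min, 1 s intervals.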

[6] = p53 small molecule agonists, cell-based qHTS assay with human liver microsomes (AID 1963577)
Method in brief: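 p53RE-bla reporter cells were pre-incubated 5 h at 37 C, then treated with compounds plus human liver microsomes (0.5 mg/mL final) and NADPH (0.5 mg/mL final) for 16 h at 37 C. Beta-lactamase activity was read by LiveBLAzer fluorescence after 2 h at room temperature.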

[7] = p53 small molecule agonists, cell-based qHTS assay with rat liver microsomes: qHTS cell viability counter screen (AID 1963580); note: nearly all actives have a fitted effect of over 45% in size
Method in brief: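 Rat liver microsome (0.5 mg/mL final) and NADPH (0.5 mg/mL final) co-incubation with compounds for 16 h at 37 C on HCT-116 p53RE-bla cells; cytotoxicity taken from intracellular ATP luminescence.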

[8] = p53 small molecule agonists, cell-based qHTS assay: qHTS cell viability counter screen (AID 1963581); note: nearly all actives have a fitted effect of over 45% in size; note: potency is the fitted concentration of half-maximal effect
Method in brief: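 ATP content measured by luminescence in HCT-116 p53RE-bla cells treated 16 h at 37 C, same wells as the reporter screen.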

[9] = target: 5-hydroxytryptamine receptor 2A (Homo sapiens) (UniProt P28223); assay: 5-hydroxytryptamine receptor 2A (HTR2A) small molecule antagonists, cell-based qHTS assay (AID 1963586); note: nearly all actives have a fitted effect of over 45% in size
Sequence of 5-hydroxytryptamine receptor 2A (Homo sapiens) (P28223 whole entry, looked up): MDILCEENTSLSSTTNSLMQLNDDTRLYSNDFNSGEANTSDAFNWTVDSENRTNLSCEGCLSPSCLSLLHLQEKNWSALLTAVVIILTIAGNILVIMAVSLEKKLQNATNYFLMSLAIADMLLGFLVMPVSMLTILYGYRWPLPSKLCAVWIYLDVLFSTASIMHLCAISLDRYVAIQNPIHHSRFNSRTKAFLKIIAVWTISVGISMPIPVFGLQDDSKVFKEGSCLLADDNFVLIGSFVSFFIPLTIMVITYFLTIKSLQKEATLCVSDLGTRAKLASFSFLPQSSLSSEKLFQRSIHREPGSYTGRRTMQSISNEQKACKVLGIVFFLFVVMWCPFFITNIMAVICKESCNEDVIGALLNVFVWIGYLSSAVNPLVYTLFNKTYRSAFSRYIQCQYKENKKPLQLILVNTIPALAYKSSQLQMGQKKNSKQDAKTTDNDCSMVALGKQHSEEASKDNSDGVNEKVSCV
Method in brief: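 CHO cells stably expressing human HTR2A were plated for 18 h at 37 C, then loaded with calcium dye for 1 h. Compounds were preincubated 5 min at room temperature before DOI (4 nM solution) was added. Kinetic fluorescence was read for 3 min.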

[10] = target: 5-hydroxytryptamine receptor 2A (Homo sapiens) (UniProt P28223); assay: 5-hydroxytryptamine receptor 2A (HTR2A) small molecule agonists, cell-based qHTS assay (AID 1963587); note: nearly all actives have a fitted effect of over 30% in size; note: potency is the fitted concentration of half-maximal effect
Method in brief: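 Kinetic calcium-flux fluorescence (2 min, 1 sec intervals) after compound addition in agonist mode. HTR2A-CHO cells were cultured 18 h, then dye-loaded 1 h at 37 C.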

[11] = target: Muscarinic acetylcholine receptor M1 (Homo sapiens) (UniProt P11229); assay: Cholinergic receptor muscarinic 1 (CHRM1) small molecule antagonists, cell-based qHTS assay (AID 1963588); note: nearly all actives have a fitted effect of over 40% in size; note: potency is the fitted concentration of half-maximal effect
Sequence of Muscarinic acetylcholine receptor M1 (Homo sapiens) (P11229 whole entry, looked up): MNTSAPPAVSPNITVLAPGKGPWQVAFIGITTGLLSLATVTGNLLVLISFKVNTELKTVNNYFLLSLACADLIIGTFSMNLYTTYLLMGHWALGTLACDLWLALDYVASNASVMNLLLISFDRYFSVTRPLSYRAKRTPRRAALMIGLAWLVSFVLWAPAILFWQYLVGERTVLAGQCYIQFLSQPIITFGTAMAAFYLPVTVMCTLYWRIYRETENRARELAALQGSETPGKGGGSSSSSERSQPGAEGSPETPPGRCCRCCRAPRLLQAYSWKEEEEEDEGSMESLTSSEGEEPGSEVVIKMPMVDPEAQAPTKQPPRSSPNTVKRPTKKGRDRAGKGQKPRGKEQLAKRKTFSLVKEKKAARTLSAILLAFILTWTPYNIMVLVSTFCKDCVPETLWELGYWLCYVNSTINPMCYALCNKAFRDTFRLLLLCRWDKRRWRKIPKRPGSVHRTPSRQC
Method in brief: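 Compounds were tested at 15 concentrations in three independent runs. Dye-loaded CHRM1-CHO cells were exposed 5 min at room temperature before stimulation by acetylcholine added at 50nM. Intracellular calcium was read kinetically on FDSS for 3 min.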

[12] = target: Muscarinic acetylcholine receptor M1 (Homo sapiens) (UniProt P11229); assay: Cholinergic receptor muscarinic 1 (CHRM1) small molecule agonists, cell-based qHTS assay (AID 1963589); note: nearly all actives have a fitted effect of over 35% in size
Method in brief: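 Homogeneous fluorescence calcium flux, agonist mode. Human M1-expressing CHO cells; compound dosed at 15 concentrations, three independent runs; signal sampled every 1 sec.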

[13] = cAMP Responsive Elements (CRE) small molecule agonists, cell-based qHTS assay (AID 1963590)
Method in brief: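 HEK 293T cells stably bearing CRE-bla were plated at 2,000 cells per well and rested 18 h. Compounds, positive controls or DMSO were added for 3 h at 37 C. LiveBLAzer B/G substrate was then loaded for 2 h at room temperature.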

[14] = cAMP Responsive Elements (CRE) small molecule antagonists, cell-based qHTS assay (AID 1963591; active = well fitted inhibition curve with a large enough effect in the signal ratio in the repeat runs, not every such curve was filed as active; the % refers to the signal ratio; note: potency is the fitted concentration of half-maximal effect)
Method in brief: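 First, CRE-bla HEK293T cells settled 18 h at 37 C. Next, compound and 0.25 uM final NKH477 were applied for 3 h. Last, LiveBLAzer B/G substrate was loaded for 2 h at room temperature.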

[15] = target: Beta-2 adrenergic receptor (Homo sapiens) (UniProt P07550); assay: Adrenergic beta2 receptor (ADRB2) small molecule antagonists, cell-based qHTS assay (AID 1963592); note: series mostly up to about 92 µM; nearly all actives have a fitted effect of over 50% in size
Sequence of Beta-2 adrenergic receptor (Homo sapiens) (P07550 whole entry, looked up): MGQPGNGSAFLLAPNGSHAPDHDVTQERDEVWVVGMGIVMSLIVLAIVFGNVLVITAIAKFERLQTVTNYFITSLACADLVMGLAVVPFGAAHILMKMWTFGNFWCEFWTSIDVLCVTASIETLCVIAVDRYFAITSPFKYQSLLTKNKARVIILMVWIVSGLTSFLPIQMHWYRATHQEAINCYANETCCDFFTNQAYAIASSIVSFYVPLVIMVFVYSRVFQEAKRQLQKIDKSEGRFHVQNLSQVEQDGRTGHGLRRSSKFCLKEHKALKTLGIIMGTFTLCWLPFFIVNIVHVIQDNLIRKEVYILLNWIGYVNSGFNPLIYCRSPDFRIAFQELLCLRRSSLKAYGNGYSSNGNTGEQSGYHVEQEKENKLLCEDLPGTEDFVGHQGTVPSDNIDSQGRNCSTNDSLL
Method in brief: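 Assay format: CHO-ADRB2 cells, 18-20hr seeding at 37C/5% CO2, then compound plus 1nM isoproterenol agonist mix for 0.5hr RT. Homogeneous time-resolved fluorescence cAMP detection after 1hr, expressed as 665/615 nm ratio.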

[16] = target: D(2) dopamine receptor (Homo sapiens) (UniProt P14416); assay: Dopamine D2 receptor (DRD2) small molecule agonists, cell-based qHTS assay (AID 1963594); note: nearly all actives have a fitted effect of over 35% in size; note: potency is the fitted concentration of half-maximal effect
Sequence of D(2) dopamine receptor (Homo sapiens) (P14416 whole entry, looked up): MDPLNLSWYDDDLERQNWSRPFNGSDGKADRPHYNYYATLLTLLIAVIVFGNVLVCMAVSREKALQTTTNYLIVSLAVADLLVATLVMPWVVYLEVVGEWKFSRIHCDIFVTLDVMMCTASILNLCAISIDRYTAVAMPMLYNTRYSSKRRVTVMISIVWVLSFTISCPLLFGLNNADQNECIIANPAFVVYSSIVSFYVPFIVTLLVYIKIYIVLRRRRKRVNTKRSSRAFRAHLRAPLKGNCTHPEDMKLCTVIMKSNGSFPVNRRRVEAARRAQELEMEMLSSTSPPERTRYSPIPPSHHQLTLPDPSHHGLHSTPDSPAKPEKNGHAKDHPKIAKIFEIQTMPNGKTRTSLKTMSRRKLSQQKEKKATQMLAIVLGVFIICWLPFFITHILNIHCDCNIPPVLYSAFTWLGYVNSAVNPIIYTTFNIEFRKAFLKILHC
Method in brief: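 cAMP accumulation in DRD2-HEK293 cells measured by HTRF after 1 h detection; compounds added 10 min before NKH477 (200nM […]) forskolin-analogue stimulation, 30 min at room temperature, with Ro20-1724 present at 0.1 mM final.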

[17] = target: D(2) dopamine receptor (Homo sapiens) (UniProt P14416); assay: Dopamine D2 receptor (DRD2) small molecule antagonists, cell-based qHTS assay (AID 1963595; active = well fitted inhibition curve with a large enough effect in the signal ratio in the repeat runs, with a control signal flat; the % refers to the signal ratio)
Method in brief: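 Antagonist mode in DRD2-HEK293 cells: after compound addition with 0.1 mM Ro20-1724, cells received quinpirole (12 nM) and NKH477 (200 nM) for 30 min at room temperature; HTRF cAMP read after 1 h detection.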

[18] = p53 small molecule agonists, cell-based qHTS assay (AID 1963582; active = well fitted activation curve with a large enough effect in the signal ratio in the repeat runs, not every such curve was filed as active; the % refers to the signal ratio)
Method in brief: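 16 h compound exposure (37 C) of p53 response element–bla cells, preceded by 5 h recovery at 37 C/5% CO2; read-out via LiveBLAzer B/G FRET substrate, 2 h RT, fluorescence intensity.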

[19] = target: Beta-2 adrenergic receptor (Homo sapiens) (UniProt P07550); assay: Adrenergic beta2 receptor (ADRB2) small molecule agonists, cell-based qHTS assay (AID 1963593);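 note: CHO cells stably overexpressing human ADRB2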
Method in brief: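 CHO cells stably over-expressing ADRB2 were plated overnight at 37C, then dosed with compounds plus a stimulation mix containing 100uM IBMX and 25uM Ro-20-1724 for 0.5hr at room temperature. cAMP was measured by HTRF competition, 1hr.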

[20] = p53 small molecule agonists, cell-based qHTS assay with human liver microsomes: qHTS cell viability counter screen (AID 1963579); note: nearly all actives have a fitted effect of over 45% in size
Method in brief: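 p53RE-bla cells (4,000/well) were pre-incubated 5 h at 37 C, then given compounds in DMSO plus human liver microsomes (0.5 mg/mL final) and NADPH (0.5 mg/mL final) for 16 h at 37 C. Viability was read by CellTiter-Glo luminescence.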

Measured: Potency

CCCCCCCCCCCC#N
inactive: [1] | [2] | [3] | [4] | [5] | [6] | [7] | [8] | [9] | [10] | [11] | [12] | [13] | [14] | [15] | [16] | [17]

O=C(O)COc1ccc(Cl)cc1Cl
inactive: [1] | [2] | [3] | [4] | [5] | [6] | [7] | [8] | [18] | [9] | [10] | [11] | [12] | [14] | [15] | [19] | [16] | [17]

BrC(Br)Br
inactive: [1] | [2] | [3] | [4] | [5] | [6] | [7] | [8] | [18] | [9] | [10] | [11] | [12] | [13] | [14] | [15] | [19] | [16] | [17]

O=C(O)C(F)(F)C(F)(F)C(F)(F)C(F)(F)C(F)(F)C(F)(F)C(F)(F)C(F)(F)F
active: [11] 4.21 µM
inactive: [1] | [2] | [3] | [4] | [5] | [6] | [7] | [18] | [9] | [10] | [12] | [13] | [14] | [15] | [19] | [16] | [17]

c1ccc(N=Nc2ccccc2)cc1
inactive: [1] | [2] | [3] | [4] | [5] | [6] | [7] | [8] | [18] | [9] | [10] | [11] | [12] | [13] | [14] | [15] | [19] | [16] | [17]

Clc1nc(Cl)nc(Cl)n1
inactive: [1] | [2] | [3] | [4] | [5] | [6] | [20] | [18] | [9] | [10] | [11] | [12] | [13] | [14] | [15] | [16] | [17]

CCCCOCCOC(C)=O
inactive: [1] | [2] | [3] | [4] | [5] | [6] | [7] | [8] | [18] | [9] | [11] | [12] | [13] | [14] | [15] | [19] | [16] | [17]

CC[N+](=O)[O-]
inactive: [1] | [2] | [3] | [4] | [5] | [6] | [7] | [8] | [18] | [10] | [11] | [12] | [13] | [14] | [15] | [19] | [16] | [17]

CCOCN(C(=O)CCl)c1c(C)cccc1CC
active: [2] 25.8 µM and 68.6 µM
inactive: [1] | [3] | [4] | [5] | [6] | [20] | [8] | [9] | [10] | [12] | [15] | [16] | [17]

O=[N+]([O-])c1cc(Cl)ccc1Cl
inactive: [1] | [2] | [3] | [4] | [5] | [6] | [7] | [18] | [9] | [10] | [11] | [12] | [13] | [14] | [15] | [19] | [16] | [17]

O=S1OCC2C(CO1)C1(Cl)C(Cl)=C(Cl)C2(Cl)C1(Cl)Cl (configuration not stated)
inactive: [2] | [3] | [4] | [5] | [6] | [7] | [8] | [18] | [9] | [12] | [15]
active: [1] 48.6 µM and 61.1 µM
43.7 µM (active) and inactive: [10]

C=CCCl
inactive: [1] | [2] | [3] | [4] | [5] | [6] | [20] | [7] | [8] | [18] | [9] | [11] | [12] | [13] | [14] | [15] | [16] | [17]

CN1C[C@H](C(=O)N[C@]2(C)O[C@@]3(O)[C@@H]4CCCN4C(=O)[C@H](Cc4ccccc4)N3C2=O)C=C2c3cccc4[nH]cc(c34)C[C@H]21
active: [14] 48.8 µM | [16] 1.23 µM
inactive: [1] | [2] | [3] | [4] | [5] | [6] | [20] | [7] | [18] | [13] | [19]
1.45 µM (active) and inactive: [8]

CCOC(=O)C(C)OC(=O)c1cc(Oc2ccc(C(F)(F)F)cc2Cl)ccc1[N+](=O)[O-] (configuration not stated)
inactive: [1] | [2] | [3] | [4] | [5] | [6] | [20] | [8] | [9] | [10] | [11] | [12] | [13] | [14] | [15] | [16] | [17]

C[C@]1(O)CC[C@H]2[C@@H]3CCC4=CC(=O)CC[C@]4(C)[C@@]3(F)[C@@H](O)C[C@@]21C
inactive: [1] | [2] | [3] | [4] | [5] | [6] | [20] | [7] | [8] | [18] | [11] | [12] | [13] | [14] | [15] | [16] | [17]

Clc1cnc(Oc2ccc(Oc3ncc(Cl)cc3Cl)cc2)c(Cl)c1
inactive: [1] | [2] | [3] | [4] | [5] | [6] | [20] | [8] | [18] | [9] | [10] | [12] | [13] | [15] | [19] | [16] | [17]
